In PubChem BioAssay AID463173 (ICCB-Longwood Screening Facility, Harvard Medical School, 2010):
Hit rate of the full screen: of about 52,000 compounds, about 1,700 (3.3%) were called active. No stated cut-off is given here; in the data, active means survival mostly below about 52% (no sharp cut-off); inactive means mostly above about 56%. For the sample, actives were picked, then their nearest neighbours and some compounds at random.

system: Wild type; assay: growth inhibition of S. aureus wild type versus tarO mutant, primary screen, teichoic acid synthesis inhibitors, RN4220, OD600 (AID 463173); settings: S. aureus RN4220 wild type/DeltatarO growth, OD600, 18 h, active compounds read low, screened at 18.75 µg/mL (by protocol)

Structure (SMILES) | survival
Cc1ccc(-n2c(SCC(=O)N3CCC(C)CC3)nc3c([nH]c4ccccc43)c2=O)cc1 | -6% (active)
Cc1cccc(CCNC(=O)c2nn(C)c3c2CSc2ccccc2-3)c1 | 87% (inactive)
Cc1nc2nc(NCc3ccccc3Cl)[nH]n2c(=O)c1Cc1ccccc1 | 86% (inactive)
COc1cc(C2C(=O)N(C3CCCCC3)CC(=O)N2CCC2=CCCCC2)ccc1OC(C)C (stereo not given) | 135% (inactive)
CCOc1ccc(Nc2c(S(=O)(=O)c3ccc(Cl)cc3)cnc3ccc(OC)cc23)cc1 | 88% (inactive)
O=C(Nc1ccc(F)cc1)Nc1ccc2snnc2c1 | 45% (inactive)
COc1ccc(N2CCN(CCCNC(=O)Cn3c(-c4cccs4)cc4ccccc43)CC2)cc1 | 86% (inactive)
O=C(NCc1ccc(F)cc1)c1cc2c(s1)-c1ccccc1SC2 | 50% (inactive)
CCc1ccc2occ(CC(=O)Nc3c(C(=O)c4ccccc4)oc4ccccc34)c2c1 | 104% (inactive)
Cc1ccc(Cn2cc(S(=O)(=O)c3cccc(Cl)c3)c(=O)c3cc(F)c(N4CCOCC4)cc32)cc1 | 87% (inactive)
COC(=O)c1c(C)oc2c1cc(NS(=O)(=O)c1c(C)cc(C)cc1C)c1ccccc12 | 25% (active)
Cc1ccc(C(=O)Nc2c(C(=O)NC(C)(C)C)oc3ccccc23)cc1 | 0% (active)
Cc1ccc(OCCn2c(COc3ccc(Cl)cc3)nc3ccccc32)cc1 | 74% (inactive)
NC(=O)CSc1nnc(C2CC2)n1Cc1ccccc1 | 93% (inactive)
O=C(CCN1CCOCC1)N1N=C(c2ccccc2)CC1c1ccco1 (stereo not given) | 104% (inactive)
Fc1ccc(F)c(Nc2c3c(nc4ccc(Cl)cc24)CCC3)c1 | -1% (active)
CCCn1nc(NC(=O)c2cccc(Cl)c2)c2cc3cccc(C)c3nc21 | 87% (inactive)
COc1ccc(N2CCN(C(=O)CSc3n[nH]c(-c4ccccc4)n3)CC2)cc1 | 72% (inactive)
O=C(COc1ccc(Cl)cc1Cl)Nc1ccc(C(=O)OC2CCCCC2)cc1 | 78% (inactive)
Cc1ccc(-c2nnc(SCc3ccccc3C#N)o2)cc1 | 66% (inactive)
COc1cc2c(-c3ccccc3O)nc3c(c(C)nn3-c3ccccc3)c2cc1OC | 63% (inactive)
Oc1ccc(Br)cc1C1CC(c2ccccc2)=NC(c2ccco2)N1 (stereo not given) | 1% (active)
Cc1ccccc1NC(=O)c1c(NC(=O)c2ccccc2)sc2c1CCC2 | 137% (inactive)
COc1ccc(CC(=O)Nc2c(C(=O)N3CCN(c4ccccc4)CC3)oc3ccccc23)cc1OC | 76% (inactive)
COc1ccc(-c2cc(-c3ccccc3)c(C#N)c(SCC(O)CS(=O)(=O)Cc3ccc(Cl)cc3)n2)cc1 (stereo not given) | 141% (inactive)
